What all share (test): DAPPL (digital affinity profiling via proximity ligation, sequencing); 10 mM Tris-HCl pH 7.5, 50 mM NaCl, 1 mM DTT, 4% glycerol, room temperature, 30 min; GST-TFs on glutathione beads, 16-mer random dsDNA library, 0.1% formaldehyde crosslink after washing; high values mean tight binding
One test concerns the target T1, FLI1 (Homo sapiens, UniProt Q01543 1-452).
T1 sequence: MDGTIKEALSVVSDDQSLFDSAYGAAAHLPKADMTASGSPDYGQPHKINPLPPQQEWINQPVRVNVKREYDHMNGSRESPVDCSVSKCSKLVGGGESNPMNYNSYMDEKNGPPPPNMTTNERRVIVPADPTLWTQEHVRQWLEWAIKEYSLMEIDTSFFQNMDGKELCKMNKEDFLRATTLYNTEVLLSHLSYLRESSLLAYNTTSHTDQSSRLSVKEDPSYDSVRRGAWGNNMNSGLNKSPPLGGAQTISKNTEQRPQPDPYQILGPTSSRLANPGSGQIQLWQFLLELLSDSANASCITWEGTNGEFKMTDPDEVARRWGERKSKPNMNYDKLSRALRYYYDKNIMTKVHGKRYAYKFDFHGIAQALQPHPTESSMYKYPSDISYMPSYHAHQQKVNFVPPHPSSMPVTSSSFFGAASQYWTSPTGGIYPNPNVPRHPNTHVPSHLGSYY
As to conditions: protein: recombinant; tags: N-terminal GST; dsDNA, one strand shown. Put shortly: (§1)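 Pools of DNA-barcoded human transcription factors, expressed in yeast as GST fusions on glutathione beads and combined with a tag-only sample, were incubated with 200 nmole of a 16-mer random double-stranded DNA library. Incubation took 30 min at room temperature in Tris/NaCl/DTT/glycerol buffer and was followed by washing, 0.1% formaldehyde crosslinking, proximity ligation (BsaI/T4 ligase, 1 h, 37 °C), PCR amplification and sequencing on an Illumina NextSeq500. Binding signal is the ratio of a hexamer's read frequency for a factor to its frequency for the tag-only sample.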

The next test concerns the target T2, ELK1 (Homo sapiens, UniProt P19419 1-428).
T2 sequence: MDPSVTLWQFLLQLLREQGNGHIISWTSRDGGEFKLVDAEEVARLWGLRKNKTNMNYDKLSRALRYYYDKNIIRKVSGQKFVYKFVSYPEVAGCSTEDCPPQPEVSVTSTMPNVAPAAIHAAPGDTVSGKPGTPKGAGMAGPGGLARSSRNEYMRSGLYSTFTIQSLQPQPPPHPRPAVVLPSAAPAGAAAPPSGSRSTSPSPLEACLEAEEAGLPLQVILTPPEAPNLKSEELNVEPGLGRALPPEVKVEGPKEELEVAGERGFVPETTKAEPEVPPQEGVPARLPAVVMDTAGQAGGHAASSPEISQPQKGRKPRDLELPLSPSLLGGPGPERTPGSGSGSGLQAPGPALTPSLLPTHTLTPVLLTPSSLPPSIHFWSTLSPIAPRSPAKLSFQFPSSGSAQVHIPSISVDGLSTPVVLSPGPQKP
As to conditions: protein: recombinant; tags: N-terminal GST; dsDNA, one strand shown. Put shortly:
as §1

The next test has as its target T3, GABPA (Homo sapiens, UniProt Q06546 1-454).
T3 sequence: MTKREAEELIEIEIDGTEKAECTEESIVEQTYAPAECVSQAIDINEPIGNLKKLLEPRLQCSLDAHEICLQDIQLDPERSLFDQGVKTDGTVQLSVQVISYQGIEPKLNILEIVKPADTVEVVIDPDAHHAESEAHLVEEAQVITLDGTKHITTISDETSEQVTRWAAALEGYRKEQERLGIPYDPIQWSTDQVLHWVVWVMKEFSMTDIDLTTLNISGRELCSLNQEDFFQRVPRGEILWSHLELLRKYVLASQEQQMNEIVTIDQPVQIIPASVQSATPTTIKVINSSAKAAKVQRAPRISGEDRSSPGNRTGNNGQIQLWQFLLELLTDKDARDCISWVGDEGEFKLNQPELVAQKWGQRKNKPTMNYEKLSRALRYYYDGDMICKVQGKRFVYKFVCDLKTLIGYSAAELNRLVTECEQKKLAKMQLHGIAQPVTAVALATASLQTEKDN
As to conditions: protein: recombinant; tags: N-terminal GST; dsDNA, one strand shown. Put shortly:
as §1

The target in the next test is T4, ERG (Homo sapiens, UniProt P11308 1-479).
T4 sequence: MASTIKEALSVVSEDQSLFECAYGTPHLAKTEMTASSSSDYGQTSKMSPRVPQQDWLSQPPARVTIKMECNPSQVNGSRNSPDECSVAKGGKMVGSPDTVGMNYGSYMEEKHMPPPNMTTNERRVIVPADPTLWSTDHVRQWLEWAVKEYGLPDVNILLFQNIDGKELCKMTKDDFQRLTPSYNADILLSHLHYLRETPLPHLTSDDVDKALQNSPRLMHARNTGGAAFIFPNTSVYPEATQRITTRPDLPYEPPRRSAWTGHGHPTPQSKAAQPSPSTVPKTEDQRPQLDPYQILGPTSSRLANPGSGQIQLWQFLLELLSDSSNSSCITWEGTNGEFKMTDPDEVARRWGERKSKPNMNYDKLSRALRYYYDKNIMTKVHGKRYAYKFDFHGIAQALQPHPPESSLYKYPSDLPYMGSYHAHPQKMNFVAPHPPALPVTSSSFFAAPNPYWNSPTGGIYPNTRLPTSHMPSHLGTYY
As to conditions: protein: recombinant; tags: N-terminal GST; dsDNA, one strand shown. Put shortly: as §1

The next test deals with ELF1 (Homo sapiens, UniProt P32519 1-619). As to conditions: protein: recombinant; tags: N-terminal GST; dsDNA, one strand shown. A digest of the protocol: as §1
For another test, the target named is T5, EHF (Homo sapiens, UniProt Q9NZC4 1-300).
T5 sequence: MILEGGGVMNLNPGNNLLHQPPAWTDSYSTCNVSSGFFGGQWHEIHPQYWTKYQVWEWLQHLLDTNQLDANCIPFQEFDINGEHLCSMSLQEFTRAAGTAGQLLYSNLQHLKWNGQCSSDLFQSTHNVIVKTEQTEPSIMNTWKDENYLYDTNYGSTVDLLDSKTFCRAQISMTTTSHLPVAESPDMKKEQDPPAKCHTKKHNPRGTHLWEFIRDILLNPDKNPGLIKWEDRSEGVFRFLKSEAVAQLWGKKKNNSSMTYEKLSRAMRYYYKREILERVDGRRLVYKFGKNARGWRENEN
As to conditions: protein: recombinant; tags: N-terminal GST; dsDNA, one strand shown. A digest of the protocol:
as §1

Another test deals with SPI1 (Homo sapiens, UniProt P17947 1-270). As to conditions: protein: recombinant; tags: N-terminal GST; dsDNA, one strand shown. A digest of the protocol:
as §1

The next test concerns the target SPIB (Homo sapiens, UniProt Q01892 1-262). As to conditions: protein: recombinant; tags: N-terminal GST; dsDNA, one strand shown. A digest of the protocol:
as §1

In the next test the target is T6, ELK3 (Homo sapiens, UniProt P41970 1-407).
T6 sequence: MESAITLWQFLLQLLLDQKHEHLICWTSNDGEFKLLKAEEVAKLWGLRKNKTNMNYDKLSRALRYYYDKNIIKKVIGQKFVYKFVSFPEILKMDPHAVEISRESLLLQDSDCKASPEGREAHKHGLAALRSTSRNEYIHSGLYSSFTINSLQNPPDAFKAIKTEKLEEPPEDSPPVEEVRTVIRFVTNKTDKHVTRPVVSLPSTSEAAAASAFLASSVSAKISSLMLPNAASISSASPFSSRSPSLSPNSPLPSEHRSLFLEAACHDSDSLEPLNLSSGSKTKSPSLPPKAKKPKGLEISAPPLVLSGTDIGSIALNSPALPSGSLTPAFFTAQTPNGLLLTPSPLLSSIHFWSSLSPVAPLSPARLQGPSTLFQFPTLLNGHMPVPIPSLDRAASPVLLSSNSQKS
As to conditions: protein: recombinant; tags: N-terminal GST; dsDNA, one strand shown. A digest of the protocol: as §1

Another test addresses ETV5 (Homo sapiens, UniProt P41161 1-510). As to conditions: protein: recombinant; tags: N-terminal GST; dsDNA, one strand shown. A digest of the protocol:
as §1

For a further test, the target named is HSF1 (Homo sapiens, UniProt Q00613 1-529). As to conditions: protein: recombinant; tags: N-terminal GST; chain copies: 3; dsDNA, one strand shown. A digest of the protocol: as §1
The target of another test is T7, SPIC (Homo sapiens, UniProt Q8N5J4 1-248).
T7 sequence: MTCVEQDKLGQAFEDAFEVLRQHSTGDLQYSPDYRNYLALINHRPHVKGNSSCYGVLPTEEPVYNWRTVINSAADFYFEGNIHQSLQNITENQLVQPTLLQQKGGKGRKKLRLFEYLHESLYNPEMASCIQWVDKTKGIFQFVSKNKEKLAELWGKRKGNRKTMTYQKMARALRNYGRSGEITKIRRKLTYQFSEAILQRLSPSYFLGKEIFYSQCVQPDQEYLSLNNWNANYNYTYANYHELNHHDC
As to conditions: protein: recombinant; tags: N-terminal GST; dsDNA, one strand shown. Put shortly: as §1

In a further test the target is ELF4 (Homo sapiens, UniProt Q99607 1-663). As to conditions: protein: recombinant; tags: N-terminal GST; dsDNA, one strand shown. Put shortly: as §1
The target of another test is T8, ELK4 (Homo sapiens, UniProt P28324-2 1-405).
T8 sequence: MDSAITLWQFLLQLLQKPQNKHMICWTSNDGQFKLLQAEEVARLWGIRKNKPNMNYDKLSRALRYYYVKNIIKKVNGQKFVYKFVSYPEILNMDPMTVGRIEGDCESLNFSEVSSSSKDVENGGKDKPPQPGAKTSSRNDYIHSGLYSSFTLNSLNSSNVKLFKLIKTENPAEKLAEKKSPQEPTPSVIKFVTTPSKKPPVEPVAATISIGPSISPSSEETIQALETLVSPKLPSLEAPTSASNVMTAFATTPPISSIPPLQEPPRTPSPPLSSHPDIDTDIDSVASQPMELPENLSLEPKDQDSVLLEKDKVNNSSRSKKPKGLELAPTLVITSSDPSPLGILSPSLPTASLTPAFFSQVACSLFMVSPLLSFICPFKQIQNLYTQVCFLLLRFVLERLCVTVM
As to conditions: protein: recombinant; tags: N-terminal GST; dsDNA, one strand shown. A digest of the protocol:
as §1

The target of the next test is T9, ETV2 (Homo sapiens, UniProt O00321 1-342).
T9 sequence: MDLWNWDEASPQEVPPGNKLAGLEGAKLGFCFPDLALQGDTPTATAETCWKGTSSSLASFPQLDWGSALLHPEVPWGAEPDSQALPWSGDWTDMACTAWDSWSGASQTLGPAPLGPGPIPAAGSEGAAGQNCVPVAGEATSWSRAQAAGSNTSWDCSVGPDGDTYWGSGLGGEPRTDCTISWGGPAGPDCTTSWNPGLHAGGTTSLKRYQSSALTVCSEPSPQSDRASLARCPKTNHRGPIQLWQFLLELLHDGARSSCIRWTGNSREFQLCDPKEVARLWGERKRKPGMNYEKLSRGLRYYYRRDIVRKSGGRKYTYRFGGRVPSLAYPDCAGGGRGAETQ
As to conditions: protein: recombinant; tags: N-terminal GST; dsDNA, one strand shown. Put shortly: as §1

The next test has as its target T10, ELF3 (Homo sapiens, UniProt P78545 1-371).
T10 sequence: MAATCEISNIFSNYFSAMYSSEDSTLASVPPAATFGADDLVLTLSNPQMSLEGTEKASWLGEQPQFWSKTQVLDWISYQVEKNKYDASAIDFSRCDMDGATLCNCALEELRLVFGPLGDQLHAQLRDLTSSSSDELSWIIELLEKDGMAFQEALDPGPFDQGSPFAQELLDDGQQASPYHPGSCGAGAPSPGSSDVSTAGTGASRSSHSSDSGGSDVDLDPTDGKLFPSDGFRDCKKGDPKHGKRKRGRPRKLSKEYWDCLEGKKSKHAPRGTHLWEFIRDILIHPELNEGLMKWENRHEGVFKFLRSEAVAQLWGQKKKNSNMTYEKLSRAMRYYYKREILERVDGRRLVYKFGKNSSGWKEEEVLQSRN
As to conditions: protein: recombinant; tags: N-terminal GST; dsDNA, one strand shown. A digest of the protocol: as §1

The target in another test is ETV1 (Homo sapiens, UniProt P50549 1-477). As to conditions: protein: recombinant; tags: N-terminal GST; dsDNA, one strand shown. Put shortly: as §1
Sequence of ETV1 (P50549 whole entry): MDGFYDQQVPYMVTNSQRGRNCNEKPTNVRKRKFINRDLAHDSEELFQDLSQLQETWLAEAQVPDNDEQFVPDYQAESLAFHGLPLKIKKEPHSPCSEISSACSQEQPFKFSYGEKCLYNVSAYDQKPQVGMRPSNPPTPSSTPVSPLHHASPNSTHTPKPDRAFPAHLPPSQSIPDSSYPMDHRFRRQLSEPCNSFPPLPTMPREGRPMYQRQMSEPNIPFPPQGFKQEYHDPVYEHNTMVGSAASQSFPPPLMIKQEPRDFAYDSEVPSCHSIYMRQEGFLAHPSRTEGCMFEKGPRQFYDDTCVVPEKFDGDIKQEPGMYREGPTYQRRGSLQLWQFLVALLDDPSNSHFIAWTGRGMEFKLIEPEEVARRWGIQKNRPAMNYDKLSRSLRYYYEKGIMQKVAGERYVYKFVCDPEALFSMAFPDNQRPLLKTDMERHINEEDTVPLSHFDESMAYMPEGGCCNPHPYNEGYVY

Sequence of HSF1 (Q00613 whole entry): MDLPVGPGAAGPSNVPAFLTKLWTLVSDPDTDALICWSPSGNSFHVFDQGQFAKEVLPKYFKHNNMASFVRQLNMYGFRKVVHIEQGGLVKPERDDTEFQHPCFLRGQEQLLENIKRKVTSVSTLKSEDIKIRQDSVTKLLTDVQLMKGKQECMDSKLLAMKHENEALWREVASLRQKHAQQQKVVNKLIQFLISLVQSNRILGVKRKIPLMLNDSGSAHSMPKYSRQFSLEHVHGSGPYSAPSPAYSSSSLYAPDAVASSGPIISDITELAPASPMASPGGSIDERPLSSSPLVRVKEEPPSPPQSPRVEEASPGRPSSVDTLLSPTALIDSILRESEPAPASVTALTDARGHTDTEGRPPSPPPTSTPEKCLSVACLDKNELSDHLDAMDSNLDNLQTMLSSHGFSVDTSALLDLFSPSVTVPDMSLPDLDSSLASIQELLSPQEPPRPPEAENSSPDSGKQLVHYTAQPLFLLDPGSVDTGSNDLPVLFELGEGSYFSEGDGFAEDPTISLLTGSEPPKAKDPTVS
Sequence of ELF4 (Q99607 whole entry): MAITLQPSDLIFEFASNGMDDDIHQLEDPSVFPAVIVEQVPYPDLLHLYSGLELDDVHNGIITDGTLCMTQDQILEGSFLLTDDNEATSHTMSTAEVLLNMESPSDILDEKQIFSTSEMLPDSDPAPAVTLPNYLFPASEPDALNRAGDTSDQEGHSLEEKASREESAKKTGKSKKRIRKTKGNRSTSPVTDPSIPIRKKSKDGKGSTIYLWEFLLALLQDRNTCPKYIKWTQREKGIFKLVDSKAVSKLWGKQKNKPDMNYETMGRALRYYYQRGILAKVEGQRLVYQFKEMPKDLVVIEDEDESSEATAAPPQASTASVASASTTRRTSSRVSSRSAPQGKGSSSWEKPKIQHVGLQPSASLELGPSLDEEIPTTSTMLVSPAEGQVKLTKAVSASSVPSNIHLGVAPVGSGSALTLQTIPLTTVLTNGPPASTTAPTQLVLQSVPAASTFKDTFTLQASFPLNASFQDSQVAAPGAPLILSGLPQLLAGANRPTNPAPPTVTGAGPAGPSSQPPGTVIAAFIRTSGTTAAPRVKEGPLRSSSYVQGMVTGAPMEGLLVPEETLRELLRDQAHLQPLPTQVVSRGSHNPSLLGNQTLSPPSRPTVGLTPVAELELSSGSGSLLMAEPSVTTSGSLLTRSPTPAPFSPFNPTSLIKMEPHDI
Sequence of ELF1 (P32519 whole entry): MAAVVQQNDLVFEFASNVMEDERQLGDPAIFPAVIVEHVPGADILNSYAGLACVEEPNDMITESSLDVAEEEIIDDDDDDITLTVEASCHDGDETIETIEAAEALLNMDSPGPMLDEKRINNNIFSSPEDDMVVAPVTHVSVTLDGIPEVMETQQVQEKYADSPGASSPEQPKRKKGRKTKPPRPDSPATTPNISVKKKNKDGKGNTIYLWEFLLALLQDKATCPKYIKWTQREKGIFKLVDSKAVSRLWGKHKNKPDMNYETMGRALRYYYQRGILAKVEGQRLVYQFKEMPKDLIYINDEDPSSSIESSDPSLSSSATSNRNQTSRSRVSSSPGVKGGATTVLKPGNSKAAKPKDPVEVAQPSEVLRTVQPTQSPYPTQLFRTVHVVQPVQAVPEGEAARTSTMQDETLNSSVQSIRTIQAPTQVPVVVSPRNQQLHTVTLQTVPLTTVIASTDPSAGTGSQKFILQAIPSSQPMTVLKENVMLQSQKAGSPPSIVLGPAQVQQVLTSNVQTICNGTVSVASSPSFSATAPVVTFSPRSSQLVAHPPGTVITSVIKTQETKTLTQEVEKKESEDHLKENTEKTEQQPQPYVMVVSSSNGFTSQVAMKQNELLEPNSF
Sequence of ETV5 (P41161 whole entry): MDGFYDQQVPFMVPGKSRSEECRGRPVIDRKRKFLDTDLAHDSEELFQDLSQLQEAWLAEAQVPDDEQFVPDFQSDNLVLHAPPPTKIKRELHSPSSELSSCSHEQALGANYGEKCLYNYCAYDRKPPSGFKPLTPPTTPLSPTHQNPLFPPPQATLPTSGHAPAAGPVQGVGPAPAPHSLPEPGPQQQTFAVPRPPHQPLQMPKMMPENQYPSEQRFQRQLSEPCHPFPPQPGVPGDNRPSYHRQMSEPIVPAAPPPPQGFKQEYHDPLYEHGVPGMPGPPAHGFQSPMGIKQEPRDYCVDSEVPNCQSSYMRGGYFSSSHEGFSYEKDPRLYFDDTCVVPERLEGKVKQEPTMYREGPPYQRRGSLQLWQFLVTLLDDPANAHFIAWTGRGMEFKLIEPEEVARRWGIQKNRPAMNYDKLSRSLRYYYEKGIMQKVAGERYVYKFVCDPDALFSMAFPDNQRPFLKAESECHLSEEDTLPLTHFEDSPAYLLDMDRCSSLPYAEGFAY
Sequence of SPIB (Q01892 whole entry): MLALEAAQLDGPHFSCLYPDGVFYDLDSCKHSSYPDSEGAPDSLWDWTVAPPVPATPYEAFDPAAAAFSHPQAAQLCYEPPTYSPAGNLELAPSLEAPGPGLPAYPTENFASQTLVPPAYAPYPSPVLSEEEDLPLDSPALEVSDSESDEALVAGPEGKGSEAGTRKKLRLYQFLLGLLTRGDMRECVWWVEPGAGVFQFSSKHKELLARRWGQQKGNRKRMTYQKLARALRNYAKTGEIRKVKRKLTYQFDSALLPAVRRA

As for TGCGTT, the binding signal in the test with FLI1 was 1.04 fold enrichment (6-mer frequency, TF over GST control); with ELK1, 1.09 fold enrichment (6-mer frequency, TF over GST control); in the test with GABPA, 1.17 fold enrichment (6-mer frequency, TF over GST control); with ERG, 1.12 fold enrichment (6-mer frequency, TF over GST control); with ELF1, 1.12 fold enrichment (6-mer frequency, TF over GST control); with EHF, 1.08 fold enrichment (6-mer frequency, TF over GST control). Further, the binding signal with SPI1 was 1.1 fold enrichment (6-mer frequency, TF over GST control); in the test with SPIB, 1.11 fold enrichment (6-mer frequency, TF over GST control); with ELK3, 1.13 fold enrichment (6-mer frequency, TF over GST control); with ETV5, 1.07 fold enrichment (6-mer frequency, TF over GST control); with HSF1 it was 1 fold enrichment (6-mer frequency, TF over GST control); in the test with SPIC, 1.13 fold enrichment (6-mer frequency, TF over GST control). Also, the binding signal in the test with ELF4 was 1.05 fold enrichment (6-mer frequency, TF over GST control); in the test with ELK4, 1.19 fold enrichment (6-mer frequency, TF over GST control); with ETV2 it was 1.16 fold enrichment (6-mer frequency, TF over GST control); with ELF3 it was 1.25 fold enrichment (6-mer frequency, TF over GST control); in the test with ETV1 it was 1.02 fold enrichment (6-mer frequency, TF over GST control).

The values above are taken from PMC7862700, “An all-to-all approach to the identification of sequence-specific readers for epigenetic DNA modifications on cytosine”.
